This test has as its target RPA (Rfa1-Rfa2-Rfa3) (Saccharomyces cerevisiae, UniProt P22336;P26754;P26755 1-621;1-273;1-122). As to the kind of experiment: EMSA; 10 nM RPA, 150 mM KCl; 20 mM Tris-HCl pH 7.5, 150 mM KCl (15 mM in Supp. Fig. 1b), 1 mM DTT, 100 ug/mL BSA, 5 nM ssDNA, 30 C 10 min; 4% native gel in 0.2x TBE; high values mean tight binding. Particulars: protein: recombinant; copies: 1;1;1; label: 5'-32P; ssDNA. For orientation: In EMSA bound probe runs differently from free probe, usually more slowly.
RPA (Rfa1-Rfa2-Rfa3), sequence (P22336 whole entry, chain 1 of 3): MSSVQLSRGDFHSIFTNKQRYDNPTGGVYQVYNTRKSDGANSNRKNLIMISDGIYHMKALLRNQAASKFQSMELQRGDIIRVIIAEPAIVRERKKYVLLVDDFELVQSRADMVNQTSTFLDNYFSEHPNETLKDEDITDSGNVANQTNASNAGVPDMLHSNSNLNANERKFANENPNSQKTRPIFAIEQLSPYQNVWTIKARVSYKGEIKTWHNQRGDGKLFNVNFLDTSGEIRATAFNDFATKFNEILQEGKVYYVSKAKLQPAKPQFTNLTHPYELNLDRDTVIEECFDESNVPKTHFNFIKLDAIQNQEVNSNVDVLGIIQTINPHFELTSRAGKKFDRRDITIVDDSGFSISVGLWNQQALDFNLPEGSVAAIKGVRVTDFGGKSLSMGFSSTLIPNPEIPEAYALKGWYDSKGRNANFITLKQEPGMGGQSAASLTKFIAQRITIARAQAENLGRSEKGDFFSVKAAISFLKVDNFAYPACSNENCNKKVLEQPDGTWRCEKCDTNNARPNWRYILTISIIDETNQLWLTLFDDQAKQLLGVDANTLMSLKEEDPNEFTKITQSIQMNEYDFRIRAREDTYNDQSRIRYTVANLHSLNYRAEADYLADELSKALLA
RPA (Rfa1-Rfa2-Rfa3), sequence (P26754 whole entry, chain 2 of 3): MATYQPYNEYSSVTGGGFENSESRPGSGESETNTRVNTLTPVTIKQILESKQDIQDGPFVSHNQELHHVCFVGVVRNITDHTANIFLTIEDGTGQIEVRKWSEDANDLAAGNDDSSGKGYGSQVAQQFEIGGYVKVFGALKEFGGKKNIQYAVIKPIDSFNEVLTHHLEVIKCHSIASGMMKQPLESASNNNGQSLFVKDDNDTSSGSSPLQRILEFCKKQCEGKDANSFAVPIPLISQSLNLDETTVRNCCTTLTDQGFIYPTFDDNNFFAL
RPA (Rfa1-Rfa2-Rfa3), sequence (P26755 whole entry, chain 3 of 3): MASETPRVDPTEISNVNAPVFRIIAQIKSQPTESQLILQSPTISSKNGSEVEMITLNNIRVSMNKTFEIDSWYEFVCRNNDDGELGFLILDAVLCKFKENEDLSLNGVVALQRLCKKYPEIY
Turning to TTTTTTTTTT, the binding signal was 1.24 % bound.

With TTTTTTTTTTTTTTTTTT, the binding signal was found to be 39.7 % bound.

On to TTTTTTTTTTTTTT, for which the binding signal is 3.33 ± 2.59 % bound.

The values above are taken from PMC10313831, “ssDNA accessibility of Rad51 is regulated by orchestrating multiple RPA dynamics”.
